# Key:
# Experiment in all cases: DAPPL (digital affinity profiling via proximity ligation, sequencing); 10 mM Tris-HCl pH 7.5, 50 mM NaCl, 1 mM DTT, 4% glycerol, room temperature, 30 min; GST-TFs on glutathione beads, 16-mer random dsDNA library, 0.1% formaldehyde crosslink after washing; high values mean tight binding
# [1] = target: T1, FLI1 (Homo sapiens, UniProt Q01543 1-452); settings: protein: recombinant; tags: N-terminal GST; dsDNA, one strand shown
# T1 sequence: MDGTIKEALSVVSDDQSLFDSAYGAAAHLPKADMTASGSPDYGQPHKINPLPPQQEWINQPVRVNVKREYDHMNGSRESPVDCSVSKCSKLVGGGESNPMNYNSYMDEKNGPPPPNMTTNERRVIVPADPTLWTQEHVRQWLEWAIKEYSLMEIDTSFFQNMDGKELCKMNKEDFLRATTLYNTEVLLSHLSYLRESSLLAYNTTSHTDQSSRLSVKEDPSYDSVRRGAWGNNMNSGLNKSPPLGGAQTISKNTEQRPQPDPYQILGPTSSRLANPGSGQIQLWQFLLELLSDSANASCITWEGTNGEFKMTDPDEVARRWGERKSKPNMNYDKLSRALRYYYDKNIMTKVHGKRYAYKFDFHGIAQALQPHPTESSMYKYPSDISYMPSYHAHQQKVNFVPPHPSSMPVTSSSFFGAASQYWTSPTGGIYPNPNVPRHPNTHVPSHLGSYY
# How it was run: (§1)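 Pools of DNA-barcoded human transcription factors, expressed in yeast as GST fusions on glutathione beads and combined with a tag-only sample, were incubated with 200 nmole of a 16-mer random double-stranded DNA library. Incubation took 30 min at room temperature in Tris/NaCl/DTT/glycerol buffer and was followed by washing, 0.1% formaldehyde crosslinking, proximity ligation (BsaI/T4 ligase, 1 h, 37 °C), PCR amplification and sequencing on an Illumina NextSeq500. Binding signal is the ratio of a hexamer's read frequency for a factor to its frequency for the tag-only sample.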
# [2] = target: T2, ELK1 (Homo sapiens, UniProt P19419 1-428); settings: protein: recombinant; tags: N-terminal GST; dsDNA, one strand shown
# T2 sequence: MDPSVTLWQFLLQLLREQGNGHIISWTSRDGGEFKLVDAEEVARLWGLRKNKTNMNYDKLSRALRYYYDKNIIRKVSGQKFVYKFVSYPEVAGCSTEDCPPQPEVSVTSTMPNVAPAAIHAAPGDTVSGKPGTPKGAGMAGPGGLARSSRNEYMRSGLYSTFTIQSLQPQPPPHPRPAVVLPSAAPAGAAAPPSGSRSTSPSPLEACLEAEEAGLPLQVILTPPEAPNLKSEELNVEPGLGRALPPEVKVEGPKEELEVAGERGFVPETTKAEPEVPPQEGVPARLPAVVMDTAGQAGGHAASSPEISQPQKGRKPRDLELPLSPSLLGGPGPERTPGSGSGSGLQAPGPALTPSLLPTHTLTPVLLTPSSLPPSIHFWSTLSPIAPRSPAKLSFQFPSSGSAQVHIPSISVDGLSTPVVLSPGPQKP
# How it was run: as §1
# [3] = target: T3, GABPA (Homo sapiens, UniProt Q06546 1-454); settings: protein: recombinant; tags: N-terminal GST; dsDNA, one strand shown
# T3 sequence: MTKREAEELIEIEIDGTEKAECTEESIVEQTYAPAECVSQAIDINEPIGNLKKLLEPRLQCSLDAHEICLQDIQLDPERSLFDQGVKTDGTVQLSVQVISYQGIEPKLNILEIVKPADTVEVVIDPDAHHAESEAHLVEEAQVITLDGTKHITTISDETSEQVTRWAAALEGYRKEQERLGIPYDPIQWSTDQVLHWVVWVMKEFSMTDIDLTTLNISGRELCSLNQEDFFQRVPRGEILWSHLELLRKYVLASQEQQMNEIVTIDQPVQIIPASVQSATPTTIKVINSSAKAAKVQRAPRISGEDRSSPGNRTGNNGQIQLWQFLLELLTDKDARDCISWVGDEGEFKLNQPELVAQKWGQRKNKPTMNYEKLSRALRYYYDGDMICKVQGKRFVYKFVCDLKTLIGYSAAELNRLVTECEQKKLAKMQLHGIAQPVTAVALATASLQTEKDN
# How it was run: as §1
# [4] = target: T4, ERG (Homo sapiens, UniProt P11308 1-479); settings: protein: recombinant; tags: N-terminal GST; dsDNA, one strand shown
# T4 sequence: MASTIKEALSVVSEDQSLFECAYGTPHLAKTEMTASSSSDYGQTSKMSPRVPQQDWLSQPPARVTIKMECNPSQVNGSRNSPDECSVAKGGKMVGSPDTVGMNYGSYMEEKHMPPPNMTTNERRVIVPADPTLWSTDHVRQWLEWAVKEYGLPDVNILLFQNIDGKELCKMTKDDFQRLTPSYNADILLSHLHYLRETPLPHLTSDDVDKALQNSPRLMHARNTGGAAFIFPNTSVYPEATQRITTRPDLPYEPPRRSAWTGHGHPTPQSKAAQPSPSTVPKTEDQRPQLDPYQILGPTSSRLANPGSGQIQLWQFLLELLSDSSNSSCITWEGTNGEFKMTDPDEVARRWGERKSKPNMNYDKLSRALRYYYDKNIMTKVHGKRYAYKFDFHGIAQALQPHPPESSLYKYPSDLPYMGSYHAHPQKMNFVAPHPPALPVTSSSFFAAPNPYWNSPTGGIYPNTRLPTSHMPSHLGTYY
# How it was run: as §1
# [5] = target: ELF1 (Homo sapiens, UniProt P32519 1-619); settings: protein: recombinant; tags: N-terminal GST; dsDNA, one strand shown
# ELF1, sequence (P32519 whole entry): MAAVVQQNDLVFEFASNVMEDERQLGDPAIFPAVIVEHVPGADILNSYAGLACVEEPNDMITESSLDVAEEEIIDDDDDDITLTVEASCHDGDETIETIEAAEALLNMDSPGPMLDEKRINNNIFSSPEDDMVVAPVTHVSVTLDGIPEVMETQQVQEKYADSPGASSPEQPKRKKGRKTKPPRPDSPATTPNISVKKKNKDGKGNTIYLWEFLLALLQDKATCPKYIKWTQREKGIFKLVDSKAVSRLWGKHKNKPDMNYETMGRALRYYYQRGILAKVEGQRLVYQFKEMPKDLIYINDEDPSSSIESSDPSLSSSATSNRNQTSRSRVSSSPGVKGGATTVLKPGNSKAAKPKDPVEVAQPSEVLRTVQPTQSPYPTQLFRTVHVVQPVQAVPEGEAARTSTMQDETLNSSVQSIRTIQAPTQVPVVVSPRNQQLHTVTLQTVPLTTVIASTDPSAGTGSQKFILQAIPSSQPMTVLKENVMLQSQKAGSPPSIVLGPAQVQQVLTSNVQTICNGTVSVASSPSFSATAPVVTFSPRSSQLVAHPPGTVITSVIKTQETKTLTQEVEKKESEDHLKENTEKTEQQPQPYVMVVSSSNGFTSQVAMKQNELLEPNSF
# How it was run: as §1
# [6] = target: T5, EHF (Homo sapiens, UniProt Q9NZC4 1-300); settings: protein: recombinant; tags: N-terminal GST; dsDNA, one strand shown
# T5 sequence: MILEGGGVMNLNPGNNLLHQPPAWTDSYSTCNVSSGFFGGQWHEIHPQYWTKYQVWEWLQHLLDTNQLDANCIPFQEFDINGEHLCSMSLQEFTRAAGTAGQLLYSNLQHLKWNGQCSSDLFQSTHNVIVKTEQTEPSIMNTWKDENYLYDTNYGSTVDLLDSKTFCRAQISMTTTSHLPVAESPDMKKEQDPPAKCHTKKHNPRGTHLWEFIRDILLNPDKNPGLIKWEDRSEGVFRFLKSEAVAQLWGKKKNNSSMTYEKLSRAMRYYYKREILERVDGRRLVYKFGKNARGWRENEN
# How it was run: as §1
# [7] = target: SPI1 (Homo sapiens, UniProt P17947 1-270); settings: protein: recombinant; tags: N-terminal GST; dsDNA, one strand shown
# How it was run: as §1
# [8] = target: SPIB (Homo sapiens, UniProt Q01892 1-262); settings: protein: recombinant; tags: N-terminal GST; dsDNA, one strand shown
# SPIB, sequence (Q01892 whole entry): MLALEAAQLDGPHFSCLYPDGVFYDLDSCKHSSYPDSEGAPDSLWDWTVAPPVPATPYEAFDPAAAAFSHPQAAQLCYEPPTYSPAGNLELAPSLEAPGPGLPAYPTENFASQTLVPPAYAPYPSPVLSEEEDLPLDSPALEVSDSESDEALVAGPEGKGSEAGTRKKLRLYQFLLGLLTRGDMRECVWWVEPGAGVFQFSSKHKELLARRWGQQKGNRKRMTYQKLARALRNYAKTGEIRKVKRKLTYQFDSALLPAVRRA
# How it was run: as §1
# [9] = target: T6, ELK3 (Homo sapiens, UniProt P41970 1-407); settings: protein: recombinant; tags: N-terminal GST; dsDNA, one strand shown
# T6 sequence: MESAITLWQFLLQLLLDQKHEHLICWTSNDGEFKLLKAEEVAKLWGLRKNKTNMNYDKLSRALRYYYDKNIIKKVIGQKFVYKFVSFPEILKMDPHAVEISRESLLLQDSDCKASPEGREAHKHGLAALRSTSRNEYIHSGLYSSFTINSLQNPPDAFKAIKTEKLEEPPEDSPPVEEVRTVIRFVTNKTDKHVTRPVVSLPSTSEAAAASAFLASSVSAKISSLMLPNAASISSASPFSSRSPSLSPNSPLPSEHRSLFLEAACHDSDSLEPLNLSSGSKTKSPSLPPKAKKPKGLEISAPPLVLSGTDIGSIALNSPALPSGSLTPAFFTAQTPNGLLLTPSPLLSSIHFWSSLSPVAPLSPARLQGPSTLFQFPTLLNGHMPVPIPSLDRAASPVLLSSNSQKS
# How it was run: as §1
# [10] = target: T7, FEV (Homo sapiens, UniProt Q99581 1-238); settings: protein: recombinant; tags: N-terminal GST; dsDNA, one strand shown
# T7 sequence: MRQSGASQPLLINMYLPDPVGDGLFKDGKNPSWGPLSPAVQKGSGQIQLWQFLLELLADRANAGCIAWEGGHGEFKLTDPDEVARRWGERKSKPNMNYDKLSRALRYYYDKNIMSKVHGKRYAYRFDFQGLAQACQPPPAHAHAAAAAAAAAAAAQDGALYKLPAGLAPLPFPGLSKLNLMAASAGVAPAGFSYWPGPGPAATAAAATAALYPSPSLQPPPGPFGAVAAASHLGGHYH
# How it was run: as §1
# [11] = target: ETV5 (Homo sapiens, UniProt P41161 1-510); settings: protein: recombinant; tags: N-terminal GST; dsDNA, one strand shown
# ETV5, sequence (P41161 whole entry): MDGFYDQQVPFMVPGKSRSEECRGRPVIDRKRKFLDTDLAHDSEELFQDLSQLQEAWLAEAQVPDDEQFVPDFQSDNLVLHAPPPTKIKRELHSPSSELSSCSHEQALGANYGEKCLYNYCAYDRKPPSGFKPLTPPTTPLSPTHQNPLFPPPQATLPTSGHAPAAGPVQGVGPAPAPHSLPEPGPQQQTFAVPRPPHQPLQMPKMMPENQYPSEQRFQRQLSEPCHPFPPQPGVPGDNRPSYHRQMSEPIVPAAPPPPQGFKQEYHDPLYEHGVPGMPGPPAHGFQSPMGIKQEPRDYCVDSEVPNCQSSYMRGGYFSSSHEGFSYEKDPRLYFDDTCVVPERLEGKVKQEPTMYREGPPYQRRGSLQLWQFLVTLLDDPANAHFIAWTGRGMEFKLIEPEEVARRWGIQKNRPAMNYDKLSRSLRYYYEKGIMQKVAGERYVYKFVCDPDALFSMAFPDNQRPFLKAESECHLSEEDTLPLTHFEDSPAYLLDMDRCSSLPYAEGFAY
# How it was run: as §1
# [12] = target: HSF1 (Homo sapiens, UniProt Q00613 1-529); settings: protein: recombinant; tags: N-terminal GST; chain copies: 3; dsDNA, one strand shown
# HSF1, sequence (Q00613 whole entry): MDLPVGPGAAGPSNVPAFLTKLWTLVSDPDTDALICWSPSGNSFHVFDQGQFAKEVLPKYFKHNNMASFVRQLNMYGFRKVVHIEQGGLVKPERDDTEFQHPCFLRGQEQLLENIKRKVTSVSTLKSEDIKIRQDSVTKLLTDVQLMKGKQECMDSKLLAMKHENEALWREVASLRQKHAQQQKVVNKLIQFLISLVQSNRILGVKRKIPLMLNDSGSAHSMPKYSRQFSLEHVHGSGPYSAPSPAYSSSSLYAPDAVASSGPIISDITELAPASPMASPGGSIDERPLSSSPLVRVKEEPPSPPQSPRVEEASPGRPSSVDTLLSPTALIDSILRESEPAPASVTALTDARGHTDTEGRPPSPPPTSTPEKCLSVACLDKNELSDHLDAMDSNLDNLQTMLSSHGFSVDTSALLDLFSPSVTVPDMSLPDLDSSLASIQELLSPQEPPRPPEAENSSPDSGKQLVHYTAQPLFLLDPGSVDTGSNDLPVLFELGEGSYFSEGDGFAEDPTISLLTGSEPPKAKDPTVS
# How it was run: as §1
# [13] = target: T8, SPIC (Homo sapiens, UniProt Q8N5J4 1-248); settings: protein: recombinant; tags: N-terminal GST; dsDNA, one strand shown
# T8 sequence: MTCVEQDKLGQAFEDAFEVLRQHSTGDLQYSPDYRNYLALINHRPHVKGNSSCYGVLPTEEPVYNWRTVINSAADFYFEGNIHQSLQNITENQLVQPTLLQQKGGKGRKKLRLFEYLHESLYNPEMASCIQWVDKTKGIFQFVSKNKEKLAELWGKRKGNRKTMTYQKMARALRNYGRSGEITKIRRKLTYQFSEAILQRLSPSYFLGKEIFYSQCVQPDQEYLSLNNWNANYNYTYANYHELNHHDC
# How it was run: as §1
# [14] = target: ELF4 (Homo sapiens, UniProt Q99607 1-663); settings: protein: recombinant; tags: N-terminal GST; dsDNA, one strand shown
# ELF4, sequence (Q99607 whole entry): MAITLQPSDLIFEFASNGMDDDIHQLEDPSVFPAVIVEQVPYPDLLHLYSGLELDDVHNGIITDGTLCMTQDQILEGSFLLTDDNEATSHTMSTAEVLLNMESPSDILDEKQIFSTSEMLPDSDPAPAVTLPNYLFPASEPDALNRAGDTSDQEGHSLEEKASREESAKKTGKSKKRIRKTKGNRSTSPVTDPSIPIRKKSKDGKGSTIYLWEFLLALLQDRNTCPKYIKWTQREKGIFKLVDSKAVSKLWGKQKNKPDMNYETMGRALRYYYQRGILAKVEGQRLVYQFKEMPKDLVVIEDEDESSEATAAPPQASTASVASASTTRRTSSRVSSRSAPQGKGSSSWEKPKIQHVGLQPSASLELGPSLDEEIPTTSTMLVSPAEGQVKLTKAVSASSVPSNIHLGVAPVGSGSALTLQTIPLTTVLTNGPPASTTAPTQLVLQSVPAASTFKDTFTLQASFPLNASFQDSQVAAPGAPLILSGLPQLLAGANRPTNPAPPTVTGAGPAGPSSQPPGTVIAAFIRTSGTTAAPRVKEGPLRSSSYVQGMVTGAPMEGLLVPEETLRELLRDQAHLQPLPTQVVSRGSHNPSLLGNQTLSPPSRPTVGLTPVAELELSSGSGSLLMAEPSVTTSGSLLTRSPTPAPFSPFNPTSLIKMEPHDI
# How it was run: as §1
# [15] = target: T9, ELK4 (Homo sapiens, UniProt P28324-2 1-405); settings: protein: recombinant; tags: N-terminal GST; dsDNA, one strand shown
# T9 sequence: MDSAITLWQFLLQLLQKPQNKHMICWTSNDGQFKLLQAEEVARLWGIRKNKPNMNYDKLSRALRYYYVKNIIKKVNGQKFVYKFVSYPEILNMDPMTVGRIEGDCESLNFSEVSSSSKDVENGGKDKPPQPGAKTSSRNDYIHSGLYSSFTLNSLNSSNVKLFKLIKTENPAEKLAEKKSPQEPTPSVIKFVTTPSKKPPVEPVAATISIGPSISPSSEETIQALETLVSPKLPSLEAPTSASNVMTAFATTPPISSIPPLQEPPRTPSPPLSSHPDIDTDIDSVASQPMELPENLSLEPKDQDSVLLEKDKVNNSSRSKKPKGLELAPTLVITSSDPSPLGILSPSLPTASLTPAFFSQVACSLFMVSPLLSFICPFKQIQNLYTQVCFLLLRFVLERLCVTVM
# How it was run: as §1
# [16] = target: T10, ETV2 (Homo sapiens, UniProt O00321 1-342); settings: protein: recombinant; tags: N-terminal GST; dsDNA, one strand shown
# T10 sequence: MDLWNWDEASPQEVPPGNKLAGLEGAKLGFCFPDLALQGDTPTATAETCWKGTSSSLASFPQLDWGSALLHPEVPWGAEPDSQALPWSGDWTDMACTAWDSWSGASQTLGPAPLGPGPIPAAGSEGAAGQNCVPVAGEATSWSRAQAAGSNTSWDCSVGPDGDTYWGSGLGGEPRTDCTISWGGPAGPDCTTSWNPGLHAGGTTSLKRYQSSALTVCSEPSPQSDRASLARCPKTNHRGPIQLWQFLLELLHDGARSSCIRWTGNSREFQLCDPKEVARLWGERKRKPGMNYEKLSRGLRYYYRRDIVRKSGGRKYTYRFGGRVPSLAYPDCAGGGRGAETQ
# How it was run: as §1
# [17] = target: T11, ELF3 (Homo sapiens, UniProt P78545 1-371); settings: protein: recombinant; tags: N-terminal GST; dsDNA, one strand shown
# T11 sequence: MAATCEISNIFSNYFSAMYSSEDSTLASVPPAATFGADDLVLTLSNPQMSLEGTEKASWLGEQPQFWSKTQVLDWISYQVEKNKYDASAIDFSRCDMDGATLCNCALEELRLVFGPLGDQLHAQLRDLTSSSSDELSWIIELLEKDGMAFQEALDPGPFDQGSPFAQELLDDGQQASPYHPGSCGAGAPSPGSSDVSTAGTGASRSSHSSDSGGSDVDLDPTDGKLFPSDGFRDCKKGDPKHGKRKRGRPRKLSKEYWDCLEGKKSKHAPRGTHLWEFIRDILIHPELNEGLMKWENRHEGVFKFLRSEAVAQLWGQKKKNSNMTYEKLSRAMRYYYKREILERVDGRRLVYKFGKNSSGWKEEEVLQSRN
# How it was run: as §1
# [18] = target: CRX (Homo sapiens, UniProt O43186 1-299); settings: protein: recombinant; tags: N-terminal GST; dsDNA, one strand shown
# CRX, sequence (O43186 whole entry): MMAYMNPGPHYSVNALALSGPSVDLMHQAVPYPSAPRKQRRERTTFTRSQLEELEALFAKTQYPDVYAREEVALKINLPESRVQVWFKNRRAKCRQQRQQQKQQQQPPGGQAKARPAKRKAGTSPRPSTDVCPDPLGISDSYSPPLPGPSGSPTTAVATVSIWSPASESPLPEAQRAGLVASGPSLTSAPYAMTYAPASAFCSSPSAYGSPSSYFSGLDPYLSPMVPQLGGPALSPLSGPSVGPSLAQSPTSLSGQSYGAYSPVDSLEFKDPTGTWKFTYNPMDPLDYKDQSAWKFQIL
# How it was run: as §1
sequence,measurement,setting,value
TCCCAG,binding signal,[1],"1.05 fold enrichment (6-mer frequency, TF over GST control)"
same,binding signal,[2],"1.09 fold enrichment (6-mer frequency, TF over GST control)"
same,binding signal,[3],"1.08 fold enrichment (6-mer frequency, TF over GST control)"
same,binding signal,[4],"1.07 fold enrichment (6-mer frequency, TF over GST control)"
same,binding signal,[5],"1.08 fold enrichment (6-mer frequency, TF over GST control)"
same,binding signal,[6],"1.1 fold enrichment (6-mer frequency, TF over GST control)"
same,binding signal,[7],"1.11 fold enrichment (6-mer frequency, TF over GST control)"
same,binding signal,[8],"1.08 fold enrichment (6-mer frequency, TF over GST control)"
same,binding signal,[9],"1.11 fold enrichment (6-mer frequency, TF over GST control)"
same,binding signal,[10],"1.08 fold enrichment (6-mer frequency, TF over GST control)"
same,binding signal,[11],"1.06 fold enrichment (6-mer frequency, TF over GST control)"
same,binding signal,[12],"1.16 fold enrichment (6-mer frequency, TF over GST control)"
same,binding signal,[13],"1.01 fold enrichment (6-mer frequency, TF over GST control)"
same,binding signal,[14],"1.15 fold enrichment (6-mer frequency, TF over GST control)"
same,binding signal,[15],"1.25 fold enrichment (6-mer frequency, TF over GST control)"
same,binding signal,[16],"1.02 fold enrichment (6-mer frequency, TF over GST control)"
same,binding signal,[17],"1.14 fold enrichment (6-mer frequency, TF over GST control)"
same,binding signal,[18],"1.19 fold enrichment (6-mer frequency, TF over GST control)"

# — PMC7862700, “An all-to-all approach to the identification of sequence-specific readers for epigenetic DNA modifications on cytosine”
